# Screening data (PubChem BioAssay)
# FEN1 inhibitor = inhibitors of human flap endonuclease 1; P39748; Recombinant FEN1 flap cleavage, fluorescence, 15 min; Potency, µM (series often up to 114 µM), for the others: at the top dose activity change, negative = inhibition, actives largely listed as inhibitors; actives 0.35% (n = 390,000); further: on the % scale 0 is the no-effect control and ±100 the full control effect; nearly all actives have a fitted effect of over 65% in size
#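 Steps: FEN1 (10 nM) dispensed; compound added by pin tool; 15 min at room temperature; substrate added to 50 nM final; reads at 0 min and 15 min; data normalized and fitted (four-parameter Hill).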
# POLB inh = blocks human DNA polymerase beta activity; P06746; Pol beta primer extension/strand displacement, fluorescence kinetic; Potency, µM (doses to about 114 µM), without a hit: at the top dose activity change, negative = inhibition, usual class: inhibitors; actives 1.3% (n = 340,000); AID 485314; further: on the % scale 0 is the no-effect control and ±100 the full control effect
#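 Enzyme-only controls used 10 nM Pol beta; buffer lacking enzyme served as negative control. Compound preincubated 15 min, then 50 nM substrate added; 0 and 10 min reads at room temperature.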
# POLH inh = blocks human DNA polymerase eta activity. Potency, µM (top dose mostly 114 µM), for the others: top-dose activity change, negative = inhibition, hits mostly inhibitors. actives 1.2% (n = 390,000). AID 588591. Q9Y253. recombinant Pol eta, fluorescent DNA replication assay; further: on the % scale 0 is the no-effect control and ±100 the full control effect
# Target sequence (Q9Y253 whole entry, looked up): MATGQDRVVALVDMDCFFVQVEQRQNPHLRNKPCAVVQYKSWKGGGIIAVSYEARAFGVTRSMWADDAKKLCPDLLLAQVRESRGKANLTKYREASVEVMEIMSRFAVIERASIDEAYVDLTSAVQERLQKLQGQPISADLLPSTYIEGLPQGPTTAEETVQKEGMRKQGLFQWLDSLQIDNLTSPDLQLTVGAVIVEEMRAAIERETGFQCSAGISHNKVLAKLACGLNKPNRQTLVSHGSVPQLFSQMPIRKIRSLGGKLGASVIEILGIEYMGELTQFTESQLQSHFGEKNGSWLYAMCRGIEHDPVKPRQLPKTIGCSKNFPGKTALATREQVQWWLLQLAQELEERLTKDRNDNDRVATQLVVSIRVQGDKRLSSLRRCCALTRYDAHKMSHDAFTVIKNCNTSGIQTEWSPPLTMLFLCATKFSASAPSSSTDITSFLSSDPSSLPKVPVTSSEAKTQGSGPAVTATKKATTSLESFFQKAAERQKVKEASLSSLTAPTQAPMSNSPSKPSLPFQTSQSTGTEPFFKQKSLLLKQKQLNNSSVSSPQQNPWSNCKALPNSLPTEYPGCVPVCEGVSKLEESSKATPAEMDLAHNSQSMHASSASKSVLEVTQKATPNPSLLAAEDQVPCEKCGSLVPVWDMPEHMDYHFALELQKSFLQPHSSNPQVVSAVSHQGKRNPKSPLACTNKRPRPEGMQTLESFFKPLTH
#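 Fluorescent replication assay: 50 nM final substrate added after a 15 min room-temperature compound preincubation with 10 nM enzyme. Signal taken at 0 min and again at 10 min.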
# WRN inhibitor = inhibitors of human WRN helicase; WRN helicase unwinding, fluorescent forked duplex, kinetic; Potency, µM (titrated, usually from 114 µM), for inactives: top-dose activity change, negative = inhibition, most hits filed as inhibitors; actives 0.46% (n = 360,000); AID 651768; further: on the % scale 0 is the no-effect control and ±100 the full control effect; nearly all actives have a fitted effect of over 55% in size
#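 Fluorescence dequenching readout, ex 525 nm/em 598 nm, kinetic mode: forked duplex DNA (100 nM final) with adjacent fluorophore and quencher unwound by WRN (20 nM final) with 2 mM ATP. Compound preincubation 15 min, room temperature.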
# Pol kappa inh = DNA polymerase kappa (human) inhibition | purified Pol kappa, fluorescent DNA synthesis assay, 10 min | actives 0.53% (n = 400,000) | AID 588579 | Potency, µM (top dose mostly 107 µM), for inactives: at the top dose activity, negative = inhibition, actives largely listed as inhibitors; further: on the % scale 0 is the no-effect control and ±100 the full control effect
#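 Kinetic fluorescence screen: compound preincubated 15 min RT with 10 nM enzyme; 50 nM substrate (final) initiates; reads at 0/10 min.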
# POLI inh = blocks human DNA polymerase iota activity; Potency, µM (highest dose often 115 µM), for the others: at the highest dose activity, negative = inhibition, most hits filed as inhibitors; actives 1% (n = 390,000); Pol iota fluorescent replication assay, 10 min; Q9UNA4
#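 Fluorescent replication assay read twice, at 0 min and 10 min after adding 50 nM (final) substrate. Enzyme (10 nM) and compounds were first incubated 15 min at room temperature; enzyme-free buffer wells were negative controls.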
# Starred values were filed as active, the others as inactive; ? = inconclusive; · = no result shown; ! = a repeat was not active; [ ] = dose if it differs, or a comment. This is a sample that favours compounds with a hit; in the whole collection about 2.4% have one here. The call rests on the fitted dose curve; in most records, active means well fitted curve in the direction sought with a large enough effect; inconclusive means small, poorly fitted or top-dose-only effect, or another doubt; inactive means no such curve, though single readings can be large; an effect the other way counts as inactive or inconclusive. Potency means the concentration at half of the fitted maximal effect.
SMILES,FEN1 inhibitor,POLB inh,POLH inh,WRN inhibitor,Pol kappa inh,POLI inh
COc1ccccc1N(C(C)=O)C1=C(Cl)C(=O)c2ccccc2C1=O,·,·,50µM*,-7%[11.6 µM],·,·
CCOc1cc(Br)cc(/C=C2\SC(=Nc3ccccc3)NC2=O)c1O,-30%,?,?,-9%,-5%,?
CCOC(=O)/C(=C\c1cccc(O)c1)c1nc2sc(C)c(C)c2c(=O)[nH]1,-6%,-29%,-20%,?,-9%,18µM*
O=C(COc1ccccc1C(=O)Nc1cccnc1)Nc1ccc(Br)cc1,5%,·,·,·,9%,-19%
C=CCn1c(SCC(=O)NC2CCCC2)nc2scc(-c3ccco3)c2c1=O,-2%,25µM*,16µM*,?,?,?
CC(C)CC(=O)n1nc(-c2ccco2)nc1NCc1ccc(Cl)cc1,-10%,-6%,-25%,·,9%,13%
O=C(NCc1ccc(/C=c2\sc3n(c2=O)CCN=3)o1)C(=O)Nc1ccccc1,·,4.5µM*,·,·,·,·
O=C(COc1ccccc1C(=O)Nc1ccccc1)Nc1cccc(Br)c1,-23%,·,·,·,-8%,20%
CC(C)Cn1c(/C=C/c2ccco2)nc2ccccc21,-1%,28µM*,-7%,3%,-14%,20%
COc1cccc(NC(=O)CN(C)C(=O)CCc2nc3sc4c(c3c(=O)[nH]2)CCCC4)c1,2%,35µM*,22µM*,?,-24%,28µM*
CC1CCc2c(sc(NC(=O)C3CCCO3)c2C#N)C1 (configuration not stated),0%,0%,1%,-8%,-2%,40%
Cc1ccc(NC(=O)Nc2ccc3c(c2)CCC3)cc1,-6%,?,1%,6%,-16%,-17%
COc1ccc(/C=N/NC(=O)c2ccc(=O)[nH]n2)cc1OC,-12%,7.9µM*,?,-3%[57.1 µM],?,100µM*
C=CCOc1c(OC)cc(/C=N/Nc2cccc(C(=O)O)c2)c(Br)c1Br,-15%,50µM*,?,-24%,?,-16%
Cc1c(C(=O)NC(C)C)oc2c1-c1[nH]ncc1CC2,3%,42%,10%,-7%,2%,25µM*
O=Cc1[nH]c2ccccc2c1N(C(=O)CCl)c1ccccc1,0%,-10%,20µM*,-6%,-11%,?
Cc1ccc(CN2CC(C(=O)Nc3cc(S(C)(=O)=O)ccc3Cl)CC2=O)cc1 (configuration not stated),-7%,14µM*,?,-3%[57.1 µM],-17%,-10%
O=[N+]([O-])c1cccc(S(=O)(=O)N2CCN(c3nc(-c4ccccc4)nc4ccccc34)CC2)c1,-10%,·,·,·,-13%,-1%
O=C(Oc1ccc([N+](=O)[O-])cc1)C1CC(=O)N(c2ccc3c(c2)OCCO3)C1 (configuration not stated),-3%,·,?,-19%[11.6 µM],-42%,79µM*
Cc1ccccc1NS(=O)(=O)c1ccc2[nH]cc(C(=O)N(C)Cc3ccco3)c(=O)c2c1,-2%,20µM*,8.9µM*,-24%,?,?
S=c1nc(C2CCCCC2)[nH]c2ccccc12,-6%,0%,-16%,-3%,-9%,23%
CCOc1ccc(C(=O)N/N=C/c2cc([N+](=O)[O-])cs2)cc1,2%,14µM*,33%,-4%[11.6 µM],-28%,35µM*
CC(C)C[C@H](N)C(=O)N[C@H](C(=O)N[C@H](C(=O)N[C@@H](Cc1ccc(O)cc1)C(=O)N1CCC[C@H]1C(=O)N[C@@H](Cc1c[nH]c2ccccc12)C(=O)N[C@H](C(=O)N[C@@H](CCC(N)=O)C(=O)N[C@@H](CCCN=C(N)N)C(=O)O)[C@@H](C)O)C(C)C)C(C)C,·,·,·,·,1%[19.4 µM],·
Cc1nnc(SCC(=O)Nc2sccc2C(N)=O)s1,-14%,·,-12%,-6%,-13%,?
COc1ccccc1C(=O)NNC(=O)c1ccc2ccccc2c1,18%,12%,-17%,-1%,89µM*,36%
SMILES,FEN1 inhibitor,POLB inh,POLH inh,WRN inhibitor,Pol kappa inh,POLI inh
COc1ccc(Cl)cc1NC(=O)C1Cc2ccccc2CN1S(C)(=O)=O (configuration not stated),-7%,?,?,2%[11.6 µM],-35%,56µM*
COc1ccc(-c2cc(C(=O)OCC(=O)c3c(N)n(C)c(=O)n(C)c3=O)c3ccccc3n2)cc1,8%,-1%,-4%,0%,0%,33%
Cc1ccccc1-c1cc2c(nn1)-c1ccccc1C2=O,-5%,-2%,-14%,-9%,-6%,16µM*
CCN(CC)c1ccc(CN(C(=O)Cc2coc3ccc(C)cc23)C2CCS(=O)(=O)C2)cc1 (configuration not stated),0%,-13%,-23%,·,7%,?
O=C(CNC(=O)c1cccs1)N/N=C/c1ccco1,10%,-2%,-8%,6%,5%,-3%
O=C(Cn1cc(COc2ccccc2C(F)(F)F)nn1)c1ccc(O)cc1,-11%,·,-18%,9%,-2%,5µM*
C=C(CO)C1Cc2cc(C(C)=O)ccc2O1 (configuration not stated),?,?,20µM*,-33%,?,?
CC(C)(C)c1cc(CCC(=O)NCCc2ccccn2)cc(C(C)(C)C)c1O,0%,70%,-16%,-1%,-1%,121%
COc1cc(-c2noc(C)c2C#CCCN2C(=O)c3ccccc3C2=O)cc(OC)c1OC,14%,·,·,·,5%,12%
COc1ccc(-c2noc(-c3ccc(NC(C)c4ccccc4)c([N+](=O)[O-])c3)n2)cc1OC (configuration not stated),-7%,32µM*,-18%,·,-10%,55%
O=C(O)c1c(Cl)c(Cl)c(Cl)c(Cl)c1-c1c2cc(I)c(=O)c(I)c-2oc2c(I)c(O)c(I)cc12,·,·,·,·,12µM*,·
CCOc1ccc(S(=O)(=O)Nc2ccc(C(=O)N/N=C(\C)c3ccc(-n4ccnc4)cc3)cc2)cc1,-5%,5%,15%,-9%,-11%,0%
O=C(CS(=O)(=O)c1cccc2nsnc12)Nc1ccc(F)cc1F,14%,3%,-8%,·,-17%[60.1 µM],19%
CCN(CC)c1ccc(N=Cc2ccc([N+](=O)[O-])o2)cc1,-24%,?,?,?,?,16µM*
COCCCn1c2nc3ccccc3nc2c2c(=O)n(Cc3ccc(Cl)cc3)cnc21,9%,1%,1%,8%,1%,14%
COc1ccc(C)cc1NC(=O)c1cc2c(s1)-c1ccccc1SC2,11%,-2%,·,·,-3%,6%
CCCOc1cccc(C(=O)N(Cc2cc(OC)c(OC)c(OC)c2)C2CCS(=O)(=O)C2)c1 (configuration not stated),-7%,13%,-14%,·,-2%,-1%
